From PubChem
ERK EGF inh: inhibitors of EGF-stimulated ERK signaling pathway. HEK293-V1b, EGF-stimulated phospho-ERK AlphaScreen. Potency, µM (titrated, usually from 11.5 µM), inactives show at the highest dose activity change, negative = inhibition, hits mostly inhibitors. actives 0.41% (n = 130,000); active = well fitted inhibition curve with a large enough effect;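 also: plate controls were stimulated vehicle wells for no effect and unstimulated vehicle basal for full effect; nearly all actives have a fitted effect of over 55% in size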
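After overnight plating in 1% FBS, HEK293-V1b cells received test compound for half an hour, then a 5 min pulse of EGF (25 nM); ERK phosphorylation in lysates was read by bead-based AlphaScreen.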
* hit, by the source's call; ! = a repeat was not active; [ ] = remark or other dose. The sample as a whole holds a higher share of hits than the screen did. Potency is read from the fitted curve at half-maximal effect.

SMILES | ERK EGF inh
C[C@@]12CCC(OC(=O)c3ccccc3)CC1CCc1ccccc12 (stereo partly drawn) | 26.3%
COc1ccc(N2CCN(C(=S)Nc3ccc(C)cc3C)CC2)cc1 | -1.1%
COC(=O)[C@@H](NC(=O)O[C@@H]1C(=O)c2cc(OC)ccc2O[C@H]1c1ccc(OC)c(Br)c1)C(C)C | -6.2%
O=Cc1sc(=O)n(Cc2cccc(C(=O)O)c2)c1Cl | -4.1%[57.5 µM]
COC1=C(Nc2ccc(OC)cc2)C(=O)c2ccccc2C1=O | 12.6µM*
CN1CCCN=C1/C=C\c1cccs1 | -2.8%[25.7 µM]
COc1ccc2c(c1)O[C@@H](c1cccc(C(F)(F)F)c1)[C@H](OC(=O)Nc1cc(OC)c(OC)c(OC)c1)C2=O | -1.1%
CCCCC/C=C\C/C=C\C/C=C\CCCCC(=O)NC(C)C(=O)O (stereo not drawn) | -1.1%
COc1ccc(C(=O)N2C(=S)NC(=O)/C2=C\c2ccc(C)cc2)cc1 | 1.3%
CCOc1ccc2c(c1)-c1c(ssc1=S)C(C)(C)N2C(=O)CSC1=NCCS1 | 17.8µM*
Oc1ccc2ccccc2c1N=Nc1ccccc1F | 14.1µM*
O=C(CN1C(=O)/C(=C/c2ccccc2)SC1=S)NNC(=O)c1ccccc1O | 14.1µM*
COC(=O)[C@@]1(Cc2ccccc2)[C@H]2c3cc(C(=O)N4CCCC4)n(Cc4nc5ccccc5[nH]4)c3C[C@H]2CN1C(=O)c1ccccc1 | 3.4%
CC1=CC(=Nc2c(C)n(C)n(-c3ccccc3)c2=O)C=C(C)C1=O | 0.6%
C1=C(CCNc2ncnc3nc[nH]c23)CCCC1 | 4.9%
O=C(O)[C@@H](O)[C@@H](O)[C@@H](O[C@H]1O[C@@H](CO)[C@@H](O)[C@@H](O)[C@@H]1O)[C@@H](O)CO | 27.4%[25.7 µM]
CCNC1=C(Cl)C(=O)c2ccccc2C1=O | 15.5%[57.5 µM]
O=C(/C=C/c1ccccc1)NC(=S)Nc1ccc(CN2CCOCC2)cc1 | -3.5%
Cc1nc(N2CCOCC2)c2nc(-c3ccccc3)n(CCCN(C)C)c2n1 | -1.3%
COC(=O)[C@@H](NC(=O)O[C@@H]1C(=O)c2cc(Br)ccc2O[C@H]1c1ccc2c(c1)OCO2)C(C)C | -1.5%
CC1(C)C(=O)C(c2ccccc2)=C2CN3C(=O)N(CCc4ccccc4)C(=O)C3(Cc3ccc(F)cc3)C=C21 (stereo not drawn) | -6.0%
C=CC(C1=CC(=O)C(OC)=CC1=O)c1ccccc1 (stereo not drawn) | 8.1%
COc1cc(/C=N/NC(=O)c2cccnc2)ccc1OC(=O)c1ccc([N+](=O)[O-])cc1 | -2.5%
N.N.O=C(O)C1(C(=O)O)CCC1.[Pt] | -13.4%
CCC(CC)=NNc1ccc([N+](=O)[O-])cc1[N+](=O)[O-] | -3.7%
SMILES | ERK EGF inh
CCN(CC)CCn1c(-c2ccccc2)nc2c(NCCOC)nc(C)nc21 | -5.1%
CCCCNc1nc(C)nc2c1nc(-c1ccccc1)n2CCCN(C)C | -0.2%
CCOC(=O)C1=C(N)Oc2cc(O)ccc2C1c1ccc([N+](=O)[O-])cc1 (stereo not drawn) | 17.8µM*
CC(NCCc1ccc(O)cc1)C(O)c1ccc(O)cc1 (stereo not drawn) | -3.3%
N#Cc1c(N2CCOCC2)nsc1-c1ccc(C(F)(F)F)cc1 | 5.5%[57.5 µM]
COc1ccc(CNC(=O)Nc2cc(C)ccc2C)cc1 | -5.0%
O=[N+]([O-])c1ccc(N/N=C2\CC3CC=CC23)c([N+](=O)[O-])c1 (stereo not drawn) | 14.1µM*
CCOc1ccc(Nc2c3ccccc3nc3ccccc23)cc1 | 10.7%[57.5 µM]
Cc1cnc(C)c(N2CCN(Cc3nc(-c4ccc(C)o4)oc3C)CC2)n1 | -17.3%
N#Cc1cccc(NC(=O)N2CCC3(CC2)CCN(C(=O)c2cnccn2)CC3)c1 | -12.0%
Cc1nc(N2CCOCC2)c2nc(-c3ccccc3)n(CCN(C)C)c2n1 | -1.0%
CCOc1cc(/C=C/c2cc(C(=O)O)c3ccccc3n2)ccc1O | -0.3%
O=C(/C=C/c1ccccc1O)c1ccc(Cl)cc1 | 39.8µM*
O=c1cnc2cnc(OCc3ccccc3)nc2n1Cc1ccc(F)cc1 | -3.3%
O=S(=O)(NCCCCCCc1ccccc1)c1cccc2c(Cl)cccc12 | -2.4%
CCOC(=O)C1=C(O)C(=O)N(c2ccccc2)C1c1cccc([N+](=O)[O-])c1 (stereo not drawn) | 10.5%[57.5 µM]
CCCC1(C(=O)OC)C=C2C(=C(C)C(=O)C2C)CN1 (stereo not drawn) | 6.6%
O=C(O)c1ccc(Nc2ncnc3scc(-c4ccccc4)c23)cc1 | -9.6%
COc1ccc(N2CCC(CNC(=S)Nc3ccc(C)cc3C)C2)cc1 (stereo not drawn) | 14.1µM*
Cc1c(N=c2scc(-c3ccccc3)n2C)c(=O)n(-c2ccccc2)n1C | 8.6%
CCOC(=O)CNC(=O)O[C@H]1C(=O)c2cc(OC)ccc2O[C@@H]1c1ccc(OC)c(Br)c1 | -5.3%
COc1ccc(C2CC(c3ccc(Br)cc3)=NN2C(=O)CSC2=NCCS2)cc1 (stereo not drawn) | -3.0%
COc1ccc(N2CCC(CNC(=S)Nc3cc(C)ccc3C)C2)cc1 (stereo not drawn) | 14.1µM*
Oc1ccc(/C=N/n2cnn(Cc3ccccc3Cl)c2=S)c(O)c1 | -7.7%
O=C(O)c1ccc(NC2=Nc3cccc4cccc2c34)cc1 | 3.8%[57.5 µM]
SMILES | ERK EGF inh
N#C/C(C(N)=O)=c1/ccc2c(c1)N1C3=C(CCCC3)CC3CCCCC31N=2 (stereo not drawn) | 7.94µM*
COc1ccc(Nc2c([N+](=O)[O-])ccc3c2=NC2(CCCCC2)N=3)cc1 | 14.1µM*
O=C(Nc1cccc(F)c1)N1CCCC2(CCN(C(=O)c3cccc(F)c3)CC2)C1 | -1.1%
Cc1cc(O)cc(O)c1C(=O)OC1(C)C(=O)C=C2C=C(/C=C/C(=O)O)OC=C2C1=O (stereo not drawn) | -9.1%
Cc1cccc(NC(=O)c2ccc(OC3CSC3)cc2)c1 | 0.0%
CCn1c(Cl)c(C=O)s/c1=N\S(=O)(=O)c1ccccc1 | 17.8µM*
CCOC(=O)C1=C(O)C(=O)N(c2ccc(S(N)(=O)=O)cc2)C1c1ccc([N+](=O)[O-])cc1 (stereo not drawn) | 7.1%[57.5 µM]
CC(C)C[C@@H](CC(=O)N[C@H](CC(=O)N[C@@H]1CCCC[C@H]1C(=O)N[C@H](CC(=O)N[C@@H](CCC(=O)O)CC(=O)O)Cc1ccccc1)C(C)C)NC(=O)[C@@H]1CNCC[C@H]1N | 2.4%
Cc1cccc(NC(c2ccc(C)s2)c2ccc3ccc(C)nc3c2O)n1 (stereo not drawn) | 8.8%
O=C1NC[C@H](c2ccccc2)N1 | -6.4%
COc1ccc(NC2=C(c3ccc(OC)cc3)C(=O)c3ccccc32)cc1 | 3.4%
C=CC(=O)N1C(=O)c2ccccc2S1(=O)=O | -12.0%
Nc1ncnc(Nc2cccc(F)c2)n1 | -5.0%[57.5 µM]
Cc1cc(=O)[nH]c(NCc2ccccc2)n1 | -16.4%[57.5 µM]
O=C1c2ccccc2C(Cc2ccnc(F)c2)(Cc2ccnc(F)c2)c2ccccc21 | 6.1%
CCN(CC)c1ccc(/C=N/N2CCN(Cc3ccccc3Cl)CC2)c(O)c1 | 15.8µM*
CC(=O)OCC(=O)[C@]1(O)C(C)CC2C3CCC4=CC(=O)C=C[C@@]4(C)[C@]3(F)C(O)C[C@@]21C (stereo partly drawn) | 9.5%
COc1ccc2c(c1)O[C@@H](c1ccc3c(c1)OCO3)[C@H](OC(=O)Nc1ccc(OC(F)F)cc1)C2=O | -4.9%
COc1ccc2c(=O)cc(-c3ccc(O)cc3)oc2c1 | -7.9%
COC(=O)/C(=C\C(=O)c1ccc([N+](=O)[O-])cc1)Nc1ccc(OC)cc1 | 12.6µM*
COc1ccc(N2CCC(CNC(=S)Nc3cc(C)cc(C)c3)C2)cc1 (stereo not drawn) | 14.1µM*
CCN(CC)c1ccc(/C=N/N=C(c2ccccc2)c2ccccc2)c(O)c1 | 3.1%
COC(=O)c1ccc(C(NC(=O)OCc2ccccc2)/C(=C/[C@@H](C)C(=O)NCc2ccc(OC)c(O)c2)c2cccnc2)cc1 (stereo partly drawn) | -1.4%
COc1ccc(Oc2ncc3nc(-c4ccc(OC)cc4)c(=O)n(CCC#N)c3n2)cc1 | 9.8%
CCCn1c(-c2ccc(F)cc2)nc2c(NCCN3CCOCC3)nc(C)nc21 | -11.9%
